The whole screen tested about 360,000 compounds, of which about 460 (0.13%) were called active.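 How the source made its calls: active means inhibition above the mean inhibition of all tested compounds plus 3 SD (cut at about 73% in these data); inactive means the rest.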 The full list was thinned out, with actives kept by preference.

This assay deals with Nuclear receptor subfamily 5 group A member 2 (Homo sapiens) (UniProt O00482). Kind of assay: reduction of NR5A2-driven StAR reporter activity – cell-based, luminescence, HEK293T, StAR-luciferase reporter, primary screen (AID 602396).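 Further: 0% = DMSO wells and 100% = reporter-only cells lacking LRH-1.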 Particulars: LRH-1 transfected, 24 h, at 3.6 µM, hits give high values.
Sequence of Nuclear receptor subfamily 5 group A member 2 (Homo sapiens) (O00482 whole entry, looked up): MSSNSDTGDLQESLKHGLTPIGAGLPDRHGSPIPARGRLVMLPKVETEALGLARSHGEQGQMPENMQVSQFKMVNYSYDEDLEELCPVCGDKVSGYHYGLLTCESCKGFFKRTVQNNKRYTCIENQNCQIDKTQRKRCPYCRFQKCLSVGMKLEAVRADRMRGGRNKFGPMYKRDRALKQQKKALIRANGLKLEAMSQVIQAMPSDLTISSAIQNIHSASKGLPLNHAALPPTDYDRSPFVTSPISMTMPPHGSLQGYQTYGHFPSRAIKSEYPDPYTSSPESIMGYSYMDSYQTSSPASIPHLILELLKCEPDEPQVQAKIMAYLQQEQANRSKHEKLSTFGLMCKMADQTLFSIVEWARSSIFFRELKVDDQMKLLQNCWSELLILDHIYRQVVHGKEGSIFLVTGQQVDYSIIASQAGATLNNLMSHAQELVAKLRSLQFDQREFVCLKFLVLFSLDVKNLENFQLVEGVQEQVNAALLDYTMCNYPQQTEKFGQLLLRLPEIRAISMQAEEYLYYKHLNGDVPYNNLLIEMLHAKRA
Regarding `O=C(COC(=O)Cc1ccc(Br)cc1)Nc1c(F)c(F)c(F)c(F)c1F`, the inhibition was 1.54% (inactive).

`CC(C)(C)Nc1nc(-c2ccccn2)nc2ccccc12`: the inhibition is 85% (active). The figure for `Cc1ccc(OS(=O)(=O)c2ccc(-c3csc(C)n3)s2)c(C)c1` is -6.88% (inactive). As for `O=C(CN(Cc1ccccc1)C(=O)c1ccc2c(c1)OCCO2)NCc1ccc2c(c1)OCO2`, the figure is 4.07% (inactive); as for `O=C(CN1CCN(S(=O)(=O)c2ccc3ccccc3c2)CC1)NC(=O)NC1CCCCC1`, 14.8% (inactive); as for `COc1ccc(NS(=O)(=O)c2ccc(O)c(C(=O)OCC(=O)NC3CCCCC3)c2)cc1`, 0.7% (inactive). For `O=C(O)CCC(=O)N(Cc1ccco1)c1nc(-c2ccccc2)cs1`, the inhibition is -15.1% (inactive).

As to `CC(=O)Nc1ccc(SC[C@H](Cc2ccccc2)N2CC[C@@H](C)CCC2=O)cc1`, the inhibition is -2.81% (inactive).

Turning to `Cc1cc(=O)cc(C)[nH]1`, the inhibition is 3.47% (inactive).

For the compound `CN(C)S(=O)(=O)c1ccc(Oc2ccc(S(=O)(=O)N(C)C)cc2)cc1`, the inhibition was 26% (inactive). Consider `CCN(CC)S(=O)(=O)c1ccc(OC)c(NC(=O)CCc2c(C)noc2C)c1`, for which the inhibition is 8.03% (inactive). With `O=C(Nc1nnc(CCN2CCCCC2)s1)c1cccc(Cl)c1`, the inhibition was 0.75% (inactive). The figure for `CCC(c1nnnn1-c1ccc2c(c1)OCCO2)N1CCN(c2ccc(C(F)(F)F)cn2)CC1` (stereo unspecified) is -0.51% (inactive). Consider `CCC1OC(C2CC2)CC2=C1C(=O)OC(C)(C)O2` (stereo unspecified), for which the inhibition is -31.2% (inactive).

Turning to `O=C(NCCOc1cccnc1)c1ccc(OC2CCN(Cc3ccccn3)CC2)cc1`, the inhibition was 90.4% (active). The figure for `COC(=O)c1cccc(C(=O)N2CCC(CCC(=O)NCc3ccc(F)cc3)CC2)c1` is 11.6% (inactive); for `Cc1cccc2cc(CN(C(=O)c3cccs3)c3ccccc3)c(=O)[nH]c12` it is -23.1% (inactive); for `CC(C)(C)c1ccc(Oc2ccc(N)cc2)cc1` it is 80.6% (active). With `O=C(c1cc2ccccc2o1)N1CCN(S(=O)(=O)c2ccc(Cl)s2)CC1`, the inhibition is -4.99% (inactive). Regarding `NC(N)=N/N=C/c1ccc(OCc2ccc(Cl)cc2Cl)cc1`, the inhibition is -0.41% (inactive). With `C=CCn1c(SCC(=O)c2c(N)n(C)c(=O)n(C)c2=O)nc2sc(CC)cc2c1=O`, the inhibition was -16.9% (inactive). As to `Cc1ccc(-c2ccnc3nc(Sc4ncc(C(F)(F)F)cc4Cl)nn23)cc1`, the inhibition is -3.99% (inactive). The figure for `COCc1cc(C)n(CC(=O)NCC2CCCO2)c(=O)c1C#N` (stereo unspecified) is -7.89% (inactive). Consider `Cc1nn(-c2ccccc2)c2c1C(=O)NC(=O)C(C)(C)C2`, for which the inhibition was 10.2% (inactive). For `CCc1ccc2[nH]c(=O)c(Cc3ccccc3)c(O)c2c1`, the inhibition was 10.4% (inactive).

In the case of `CC(=O)Nc1ccc(NC(=O)CSc2nnnn2-c2ccccc2F)cc1`, the inhibition is 3.27% (inactive).

Regarding `COCCNC(=O)C1CCN(S(=O)(=O)c2ccc3c(c2)OCCO3)CC1`, the inhibition was 8.61% (inactive). `Cc1cc(NC(=O)COC(=O)/C=C/c2ccc(C)o2)no1`: the inhibition is -7.21% (inactive). With `CCOc1cc(C(=O)Nc2c(C)ccc3nsnc23)cc(OCC)c1OCC`, the inhibition was 5.78% (inactive). As for `Cc1ccc(-c2noc(C3CCCN(C(=O)c4cccc(Cl)c4)C3)n2)o1` (stereo unspecified), the figure is -49.4% (inactive). In the case of `Cn1c(N)cc(-c2ccc(F)cc2)c(C#N)c1=O`, the inhibition was 6% (inactive). As to `N/C(=N\S(=O)(=O)c1cc(C(F)(F)F)cc(C(F)(F)F)c1)c1cccs1`, the inhibition was 10.3% (inactive).

Take `CC(Nc1nc(C(F)(F)F)nc2ccccc12)c1cccs1` (stereo unspecified): the inhibition is 14.1% (inactive).

Take `O=C(Nc1cccc(S(=O)(=O)N2CCCC2)c1)c1cncc(Br)c1`: the inhibition was -0.97% (inactive). Take `CC1CCCCC1NC(=O)NC(=O)COC(=O)C1=NN(c2ccccc2)C(=O)CC1` (stereo unspecified): the inhibition was -11.1% (inactive).

On to `CCOc1ccc(CCNC(=O)COC(=O)c2ccc(C)c(S(=O)(=O)N3CCOCC3)c2)cc1OCC`, for which the inhibition was -2.87% (inactive).

Take `O=C(O)COc1nsnc1N1CCOCC1`: the inhibition was -2.76% (inactive). Consider `COc1ccc(NC(=O)c2cccc3c2C(=O)N(CC2CCCO2)C3)cc1OC` (stereo unspecified), for which the inhibition is -15.8% (inactive). For the compound `C=CCSC(CC)(CC)C(N)=O`, the inhibition is 16.1% (inactive). Consider `CCN(CC(=O)NCc1cccs1)C(=O)c1ccc(OC)c(S(=O)(=O)N2CCOCC2)c1`, for which the inhibition was -9.13% (inactive). Consider `CCCCn1c(N)c(N(CC)C(=O)c2ccccc2C(F)(F)F)c(=O)[nH]c1=O`, for which the inhibition was -19.4% (inactive). Take `CCN1/C(=C\c2ccc3ccccc3[n+]2CC)Sc2cc(C)ccc21`: the inhibition was 93.7% (active).

For the compound `OCCCNc1nccc(-c2cc(Nc3cccc(Cl)c3)ncn2)n1`, the inhibition was 96.8% (active). Consider `Cc1cn([C@H]2C[C@H](O)[C@@H](CNC(=O)[C@H](N)Cc3cccnc3)O2)c(=O)[nH]c1=O`, for which the inhibition was 2.03% (inactive).

`COc1cccc(CNS(=O)(=O)c2cc3c(cc2C)n(C)c(=O)c(=O)n3C)c1`: the inhibition is 1.81% (inactive). With `COc1ccc(OC)c(NC(=O)c2ccc3c(c2)C(=O)N(c2ccc(OC(C)=O)cc2)C3=O)c1`, the inhibition is 15.1% (inactive). For the compound `Cc1ccn2c(=O)nc(SCC(=O)NCc3ccc4c(c3)OCO4)nc2c1`, the inhibition is -9.89% (inactive).

Regarding `COC(=O)C1=NN(c2ccccc2)C2C(=O)N(c3ccccc3OC)C(=O)C12` (stereo unspecified), the inhibition is 10% (inactive). The figure for `COc1ccc(CCn2c(NN=C3CCCC3)nc3c2c(=O)[nH]c(=O)n3C)cc1` is 14% (inactive); for `CCOC(=O)c1sc(N(Cc2ccccc2)C(=O)CN2C(=O)CN(C)C2=O)nc1C` it is -6.11% (inactive); for `CC(c1cccnc1)N(CCN(C)C)C(=O)Nc1ccc(Cl)c(Cl)c1` (stereo unspecified) it is -1.18% (inactive). For the compound `COC1=CC(=O)OC(C)(c2ccccc2)C1` (stereo unspecified), the inhibition is -28% (inactive).

`COc1ccccc1-c1oc2ccccc2c1C#CCCCCO`: the inhibition is -10.4% (inactive). The figure for `O=C(O)c1ccccc1C(=O)NC1=NN(c2ccccc2)CC1` is -6.24% (inactive); for `O=C(Nc1c2c(nn1-c1cccc(Cl)c1)CS(=O)(=O)C2)c1cccs1` it is 17.8% (inactive); for `CC(C)Nc1nc(NCCOc2ccccc2Cl)c2sccc2n1` it is 18.8% (inactive).

One may read the inhibition as the drop in the measured response relative to a control, in per cent.

These data come from PubChem BioAssay AID602396 (The Scripps Research Institute Molecular Screening Center, 2012).
